Screening data deposited in PubChem by several laboratories.
In the library only some 22% were active in any assay of this set; here they are far more common.
CYP2C9 inh: blocks human cytochrome P450 2C9 | P11712 | CYP2C9 Supersomes, luciferin-H conversion, luminescence | inhibition, % at 5 µM | 20% of 96,000 active | AID 777;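 active means blocking of liver enzyme CYP2C9 beyond about 50% at 5 µM, limit read from the data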
Target sequence (P11712 whole entry, looked up): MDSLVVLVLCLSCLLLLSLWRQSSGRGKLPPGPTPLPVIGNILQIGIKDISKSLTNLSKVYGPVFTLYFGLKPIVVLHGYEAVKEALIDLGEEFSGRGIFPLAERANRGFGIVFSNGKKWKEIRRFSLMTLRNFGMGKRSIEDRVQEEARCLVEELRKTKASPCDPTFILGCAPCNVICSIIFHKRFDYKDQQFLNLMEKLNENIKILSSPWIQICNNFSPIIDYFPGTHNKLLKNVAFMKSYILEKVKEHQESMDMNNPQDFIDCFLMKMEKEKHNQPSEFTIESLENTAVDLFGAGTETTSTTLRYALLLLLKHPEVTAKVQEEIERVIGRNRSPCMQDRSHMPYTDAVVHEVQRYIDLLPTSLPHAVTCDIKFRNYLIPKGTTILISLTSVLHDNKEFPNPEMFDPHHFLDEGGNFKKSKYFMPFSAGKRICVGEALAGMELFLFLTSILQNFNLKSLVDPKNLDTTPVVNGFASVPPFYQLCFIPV
E-sel TNF inh: TNF alpha driven E-selectin expression inhibition; AID 1246; 0.71% of 120,000 active; HUVEC TNFa-induced E-selectin immunofluorescence, high content; inhibition, % at 2 µM;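 active means inhibition above the batch mean plus 3 SD, and confirmed as a hit on visual image review, cut at about 43% in these data; inconclusive means passes the inhibition cutoff but fails visual image review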;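 further: 0% = TNF-stimulated DMSO wells and 100% = unstimulated control wells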
CYP2C19 inhib: blocks human cytochrome P450 2C19. P33261. CYP2C19 Supersomes, luciferin-H EGE luminescence, 30 min. inhibition, % at 5 µM. 21% of 96,000 active;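 active means CYP2C19 inhibition above a set limit at 5 µM in the primary screen, cut at about 50% in these data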;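 further: plate controls were negative control wells for no effect and 2.5 mM tranylcypromine positive control for full effect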
F-actin modifier: alters cytoskeleton assembly in HUVEC cells | inhibition, % at 2 µM | HUVEC TNFa F-actin phalloidin imaging, high content | 0.18% of 91,000 active;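 active means inhibition above the batch mean plus 3 SD and confirmed as a hit by visual image inspection, cut at about 30% in these data, passing the limit was not always enough; inconclusive means above the inhibition threshold but rejected on visual inspection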
CYP2C19 act: increases human CYP2C19 enzyme activity. 96,000 tested, under 10 active. activation factor at 5 µM. P33261. recombinant CYP2C19, luciferin-H EGE luminescence; hits give high values; 0 = fully inhibited enzyme, 1 = untreated enzyme;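 active means activation factor of at least 2 at 5 µM in the primary screen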;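 further: 0 = wells with 2.5 mM tranylcypromine and 1 = vehicle-only wells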
CYP2C9 act: activators of human CYP2C9; activation factor at 5 µM; recombinant CYP2C9, luciferin-H conversion, luminescence; hits give high values; factor 1 = untreated enzyme, 0 = blocked; 1.4% of 96,000 active;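 active means activation factor of 2 or more for CYP2C9 at a 5 µM dose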;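 further: 0 = sulfaphenazole-blocked wells and 1 = vehicle-only wells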
* hit, by the source's call; ? = inconclusive; . = no result given.

SMILES	CYP2C9 inh	E-sel TNF inh	CYP2C19 inhib	F-actin modifier	CYP2C19 act	CYP2C9 act
COc1cc(CN(C(=O)c2ccco2)c2ccc(C)cc2)ccc1O	49	0	21	64	0.8	0.5
Cc1cc2nnc(SCC(=O)NCC3CCCO3)n2c2ccccc12 (stereo not drawn)	.	-12	.	.	.	.
O=C1CC(N(O)C2CC(=O)N(Cc3ccccc3)C2=O)C(=O)N1Cc1ccccc1 (stereo not drawn)	11	.	17	.	0.8	0.9
CS(=O)(=O)N1N=C(c2ccccc2)CC1c1cccs1 (stereo not drawn)	24	-33	55*	16	0.5	0.8
CC1(C(=O)Nc2nnc(C(C)(C)C)s2)Cc2ccccc2C(=O)O1 (stereo not drawn)	12	-12	-5	-4	1.1	0.9
O=C(OCCN1C(=O)c2ccccc2C1=O)c1ccco1	.	-17	.	-3	.	.
CCOc1ccccc1NC(=O)CN(c1ccc(C)cc1)S(=O)(=O)c1c(C)n[nH]c1C	95*	.	73*	-4	0.3	0.1
COc1cc(CCN2C(=O)c3cccc4cccc(c34)C2=O)c(S(=O)(=O)NCCO)cc1OC	.	1	.	.	.	.
CCNCc1cc(OCC)c(OCC(=O)NCCc2ccccc2)cc1Cl	19	-10	88*	9	0.1	0.8
CCOC(=O)c1nn(-c2ccccc2C)c(=O)c(C#N)c1C	8	18	65*	-2	0.4	0.9
Nc1nc(CN2CCN(Cc3ccccc3)CC2)nc(Nc2ccccc2)n1	-4	10	-9	-9	1.1	1
CCOC(=O)C1CCCN(c2nc3ccccc3nc2C(C#N)C(=O)NCc2ccccc2)C1 (stereo not drawn)	62*	-14	28	2	0.7	0.4
Cc1ccc(-c2n[nH]c3c2CCC3)cc1	43	-10	66*	12	0.3	0.6
CCN(CCCNS(=O)(=O)c1ccc2c(c1)CCN2C(C)=O)c1cccc(C)c1	32	.	62*	8	0.4	0.7
Cc1ccc(Sc2ncnc3onc(C)c23)cc1	23	-3	67*	4	0.3	0.8
CCOC(=O)c1ccc2[nH]c(C)c(C)c2c1	.	-16	.	-7	.	.
Cn1c(SCC(=O)NCc2ccco2)nc2ccccc2c1=O	17	.	4	-18	1	0.8
O=C1c2ccccc2-c2c1cccc2C(=O)N1CCCCC1	.	-21	.	-10	.	.
CC(C)N(C(=O)COc1ccc(Br)cc1Cl)C(C)C	60*	25	94*	0	0.1	0.4
CCOC(=O)c1snc(C(=O)NC2CCCCC2)c1N	28	-47	16	.	0.8	0.7
CCC(CC)C(=O)Nc1cccc(C(=O)c2ccccc2)c1	55*	11	70*	-11	0.3	0.4
CC1(C)NC(=O)N(CCCSc2ccc(Cl)cc2)C1=O	62*	-26	93*	.	0.1	0.4
COc1ccc(Nc2nc3ccccc3nc2-n2nc(C)cc2C)cc1	-14	.	23	1	0.8	1.1
CSc1cccc(NC(=O)CSc2ccc(Cl)cc2)c1	5	-9	61*	.	0.4	1
CCCc1[nH][nH]c(=O)c1C(c1cccc(Cl)c1)C(C#N)C#N (stereo not drawn)	75*	-12	75*	-10	0.3	0.3
SMILES	CYP2C9 inh	E-sel TNF inh	CYP2C19 inhib	F-actin modifier	CYP2C19 act	CYP2C9 act
COC(=O)CC1=C(C)C(=O)CC2C(C)(C)CCCC12C (stereo not drawn)	17	6	57*	.	0.4	0.8
CN1CCN(c2cc(-c3ccccc3)nc3cc(-c4ccc(F)cc4)nn23)CC1	37	.	34	-11	0.7	0.6
COc1ccc(S(=O)(=O)Nc2cc(C)ccc2OC)cc1C	80*	7	100*	-9	0	0.2
O=C(O)CSCc1cnn(-c2ccccc2)c1-n1cccc1	.	4	.	.	.	.
CCN=C1SC(CC(=O)Nc2ccc(C(F)(F)F)cc2)C(=O)N1CC (stereo not drawn)	17	-13	65*	3	0.4	0.8
COc1ccccc1-n1cnc2cc(NCc3ccco3)ccc21	-101	-17	93*	-29	0.1	2*
COc1cc(NC(=O)c2ccc3c(=O)n(Cc4ccco4)c(=S)[nH]c3c2)cc(OC)c1OC	-3	-2	-4	22	1	1
Cc1cc(NC(=O)CSc2nc(CC(C)(C)C)nc3c2c(=O)n(C)c(=O)n3C)no1	63*	3	1	-8	1	0.4
CCCNC(=O)C1CCN(S(=O)(=O)c2c(C)noc2/C=C\c2ccc(OC)cc2)CC1	31	76*	4	-14	1	0.7
O=C(Nc1ccc(O)cc1)c1ccc2c(c1)C(=O)N(Cc1ccco1)C2=O	.	-12	.	.	.	.
COc1ccc(C/C(N)=N/OC(=O)c2cccc([N+](=O)[O-])c2)cc1	.	4	.	.	.	.
COc1ccccc1N1CCN(C(c2cc3ccc(C)cc3[nH]c2=O)c2nnnn2C2CCCC2)CC1 (stereo not drawn)	91*	.	72*	-53	0.3	0.1
COc1cc(CN/C(C)=C(\C#N)C(N)=O)cc(OC)c1OC	51*	-76	67*	.	0.3	0.5
Cc1nnc(NC(=O)Cn2nc(C)c3ccccc3c2=O)s1	.	-8	.	.	.	.
Cc1nn(C(C)C(=O)N2CCc3ccccc32)c(C)c1[N+](=O)[O-] (stereo not drawn)	68*	-29	55*	4	0.4	0.3
CC(CCc1ccco1)NC(=O)Cn1nc(Cc2ccncc2)c2ccccc2c1=O (stereo not drawn)	86*	14	84*	8	0.2	0.1
COc1cccc2cc(-c3csc(CCn4nc(C)cc4C)n3)c(=O)oc12	66*	9	82*	0	0.2	0.3
COCCn1c(=S)[nH]c2ccc(N(C)C)cc2c1=O	32	-6	52*	-58	0.5	0.7
Cn1cnnc1SCc1ccccc1	-22	.	-13	-25	1.1	1.2
CC1(C)CC(=O)C2=C(C1)N(c1ccccc1)C(N)=C(C#N)C2c1ccsc1 (stereo not drawn)	75*	9	68*	.	0.3	0.2
CC(=O)NN1C(=O)/C(=C/c2ccc(Br)o2)SC1=S	-7	5	48	-11	0.5	1.1
O=C(NCc1ccc2c(c1)OCO2)C1CCN(c2ccc(S(=O)(=O)N3CCCC3)cc2)CC1	63*	2	26	-6	0.7	0.4
O=C(NCCNC(=O)c1cc(OCC(F)(F)F)ccc1OCC(F)(F)F)Nc1ccccc1	57*	-15	22	0	0.8	0.4
Cc1cc(NC(=S)NC(=O)CC(C)C)ccc1Br	-11	11	12	4	0.9	1.1
Cc1nn(C(C)C(=O)N2CCc3ccccc3C2)c(=O)c2cc3occc3n12 (stereo not drawn)	4	.	52*	.	0.5	1
Cc1cccc(NC(=O)CS(=O)(=O)c2c[nH]c3ccccc23)c1C	-39	.	46	0	0.5	1.4
